{"source": "PubChem BioAssay (NCATS)", "key": {"Papain (Carica papaya)": {"target": "Papain (Carica papaya) (UniProt P00784)", "sequence (P00784 whole entry, looked up)": "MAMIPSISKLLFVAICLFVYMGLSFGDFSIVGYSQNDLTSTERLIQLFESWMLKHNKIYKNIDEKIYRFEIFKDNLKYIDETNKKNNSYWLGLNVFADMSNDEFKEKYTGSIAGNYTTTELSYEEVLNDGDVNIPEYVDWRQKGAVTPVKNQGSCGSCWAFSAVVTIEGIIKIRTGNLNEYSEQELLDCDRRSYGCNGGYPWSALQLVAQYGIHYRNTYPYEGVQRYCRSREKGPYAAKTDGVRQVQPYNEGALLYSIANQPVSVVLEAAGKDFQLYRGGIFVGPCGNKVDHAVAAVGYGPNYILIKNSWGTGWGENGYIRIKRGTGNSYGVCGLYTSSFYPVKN", "assay": "Primary qHTS assay for inhibitors of the protease papain (AID 1645873);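 note: papain turnover of Z-FR-AMC read as the AMC fluorescence gain over 10 min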; note: potency is the fitted concentration of half-maximal effect; for activity change, negative = inhibition: % is set by controls: 0 for no effect and ±100 for the full control effect", "conditions": "papain Z-FR-AMC cleavage, AMC fluorescence; series mostly up to 49.8 µM"}, "[1]": {"assay": "Primary qHTS to identify inhibitors of SARS-CoV-2 cell entry (AID 1645846; calls by dose curve; note: nearly all actives have a fitted effect of over 45% in size; note: potency is the fitted concentration of half-maximal effect)", "conditions": "SARS-CoV-2 pseudovirus cell entry assay, luminescence", "procedure,_shortened": "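HEK293-ACE2 (Expi293F, stable hACE2), 1500 cells/well, o/n 37C; cpd 23 nL pin, 1 h; MLV-PP w/ SARS-CoV-2-S (Wuhan-Hu-1, Δ19 C-term); 48 h 37C; Bright-Glo luminescence; normalized vs S-PP and bald PP.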"}, "[2]": {"assay": "Primary qHTS for inhibitors of nuclear receptor binding SET domain protein 2 (NSD2) in an isogenic RCH-ACV NSD2 p.E1099K mutant (9B) (AID 1645876); note: nearly all actives have a fitted effect of over 70% in size; note: potency is the fitted concentration of half-maximal effect", "conditions": "RCH-ACV NSD2 E1099K (9B) viability, CellTiter-Glo, 72 h; series mostly up to 44.9 µM"}, "[3]": {"assay": "Primary qHTS for inhibitors of nuclear receptor binding SET domain protein 2 (NSD2) in an RCH-ACV wild type WT cells (2C) (AID 1645877); note: nearly all actives have a fitted effect of over 70% in size; note: potency is the fitted concentration of half-maximal effect", "conditions": "RCH-ACV NSD2 WT (2C) viability, CellTiter-Glo, 72 h; series mostly up to 44.9 µM"}, "[4]": {"assay": "VSVG counterscreen qHTS to identify inhibitors of SARS-CoV-2 cell entry (AID 1645847; calls by dose curve; note: potency is the fitted concentration of half-maximal effect; nearly all actives have a fitted effect of over 65% in size)", "conditions": "VSV-G pseudotyped particle entry, luciferase; series mostly up to 57.2 µM", "procedure,_shortened": "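Expi293F/hACE2 cells, overnight plating; cpd 1 h, 37C/5% CO2; + VSV-G PP (MLV pseudotyping), 48 h; supernatant removed, Bright-Glo luciferase read. Norm: VSV-G PP and bald PP wells.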"}, "[5]": {"target": "Rap guanine nucleotide exchange factor 3 (Homo sapiens) (UniProt O95398)", "sequence (O95398 whole entry, looked up)": "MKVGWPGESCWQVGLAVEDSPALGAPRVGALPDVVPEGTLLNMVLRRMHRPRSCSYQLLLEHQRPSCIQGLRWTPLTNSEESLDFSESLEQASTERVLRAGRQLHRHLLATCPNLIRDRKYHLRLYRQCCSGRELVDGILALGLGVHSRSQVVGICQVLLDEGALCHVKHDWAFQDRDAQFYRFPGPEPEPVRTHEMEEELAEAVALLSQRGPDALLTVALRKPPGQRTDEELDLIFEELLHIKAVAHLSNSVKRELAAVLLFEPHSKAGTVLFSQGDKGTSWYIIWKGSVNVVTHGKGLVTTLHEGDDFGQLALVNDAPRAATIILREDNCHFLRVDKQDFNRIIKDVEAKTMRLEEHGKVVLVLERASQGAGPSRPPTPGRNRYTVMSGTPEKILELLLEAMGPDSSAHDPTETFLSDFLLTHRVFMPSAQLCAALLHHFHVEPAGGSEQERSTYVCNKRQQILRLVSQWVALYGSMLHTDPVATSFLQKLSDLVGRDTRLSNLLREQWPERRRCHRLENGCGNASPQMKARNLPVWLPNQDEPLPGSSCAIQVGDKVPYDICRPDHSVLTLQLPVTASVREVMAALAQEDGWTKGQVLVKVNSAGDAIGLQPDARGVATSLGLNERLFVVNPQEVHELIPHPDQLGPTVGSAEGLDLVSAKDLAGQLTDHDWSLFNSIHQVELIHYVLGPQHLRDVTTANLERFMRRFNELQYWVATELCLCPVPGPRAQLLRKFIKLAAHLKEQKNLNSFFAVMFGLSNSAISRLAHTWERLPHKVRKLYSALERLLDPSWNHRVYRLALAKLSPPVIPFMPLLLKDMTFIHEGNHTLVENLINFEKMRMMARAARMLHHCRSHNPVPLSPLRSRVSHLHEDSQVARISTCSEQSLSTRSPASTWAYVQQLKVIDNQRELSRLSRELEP", "assay": "Confirmatory qHTS for antagonist of cAMP-regulated guanine nucleotide exchange factor 3 (EPAC1) (AID 1645880);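 note: plate controls were DMSO only for no effect and full effect of the ATA control for full effect; nearly all actives have a fitted effect of over 55% in size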", "conditions": "EPAC1 Rap1B-BODIPY-GDP exchange, fluorescence; series mostly up to 115 µM", "procedure,_shortened": "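Released BODIPY-GDP fluoresces less than Rap1-bound BODIPY-GDP; the signal is followed at 480/540 nm at 5-min intervals over 30 min, after 5 min at room temperature. Reactions contain 100 nM EPAC1, 250 nM RAP1B-BODIPY-GDP and 50 uM GDP; results are normalized to ATA and DMSO.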"}, "[6]": {"conditions": "activity change, negative = inhibition: at 57.1 µM (top of the series) unless noted, series mostly up to 57.1 µM"}}, "note": "Where “and” joins values, the source holds several entries; their conditions need not be identical. Identical values can stand only once. Results filed as inconclusive are left out. Where a structure was tested more than once in an assay, its records may differ in their call. Calls of active or inactive are those of the source. Unless noted, calls come from the whole dose curve; as a rule, active = well fitted curve in the direction sought with a large enough effect; inconclusive = small, poorly fitted or top-dose-only effect, or another doubt; inactive = no such curve, though single readings can be large; an effect the other way counts as inactive or inconclusive.", "data": [{"smiles": "C=CCN1CC[C@]23CCCCC2[C@H]1Cc1ccc(O)cc13", "note": "(some centres not stated)", "values": [{"measurement": "Potency", "setting": "Papain (Carica papaya)", "result": "inactive"}]}, {"smiles": "CC[C@@H](C(N)=O)N1CCCC1=O", "values": [{"measurement": "activity change, negative = inhibition", "setting": "[1]; [6]", "result": -1.29, "unit": "%"}, {"measurement": "Potency", "setting": "Papain (Carica papaya)", "result": "inactive"}, {"measurement": "Potency", "setting": "[2]", "result": "inactive"}, {"measurement": "Potency", "setting": "[3]", "result": "inactive"}]}, {"smiles": "O=C1[C@H](Cc2ccc(O)cc2)N2C(=O)CCN(C(=O)NCc3ccccc3)[C@H]2CN1Cc1cccc2ccccc12", "values": [{"measurement": "activity change, negative = inhibition", "setting": "[1]; [6]", "result": -93.3, "unit": "%"}]}, {"smiles": "CC(C)[C@H](C(=O)Nc1ccc(C(=O)NO)cc1)c1ccccc1", "values": [{"measurement": "activity change, negative = inhibition", "setting": "[1]; [6]", "result": -95.5, "unit": "%"}, {"measurement": "Potency", "setting": "[4]", "result": "30.4 µM (active)"}]}, {"smiles": "COc1cc(OC2CCN(C)CC2)ccc1Nc1ncc2c(n1)n(C1CCCC1)c(=O)n2C", "values": [{"measurement": "Potency", "setting": "[1]; [6]", "result": "28.2 µM (active)"}]}, {"smiles": "CC(C)(C)OC(=O)Nc1ccc(-c2cc(C(=O)NCCCCCCC(=O)NO)no2)cc1", "values": [{"measurement": "activity change, negative = inhibition", "setting": "[1]; [6]", "result": -8.17, "unit": "%"}]}, {"smiles": "Cc1cc(Nc2cc(N3CCN(C)CC3)nc(Sc3ccc(NC(=O)C4CC4)cc3)n2)n[nH]1", "values": [{"measurement": "Potency", "setting": "[4]", "result": "0.215 µM (active)"}]}, {"smiles": "CS(=O)(=O)c1cccc(CNc2nc(Nc3ccc4c(c3)CCC(=O)N4)ncc2C(F)(F)F)c1", "values": [{"measurement": "Potency", "setting": "[4]", "result": "4.29 µM (active)"}]}, {"smiles": "CN(c1ncccc1CNc1nc(Nc2ccc3c(c2)CC(=O)N3)ncc1C(F)(F)F)S(C)(=O)=O", "values": [{"measurement": "Potency", "setting": "[1]; [6]", "result": "3.16 µM (active)"}, {"measurement": "Potency", "setting": "[4]", "result": "2.15 µM (active)"}]}, {"smiles": "O=C1C=CC[C@@H]2[C@H]3CCCN4CCC[C@@H](CN12)[C@@H]34", "values": [{"measurement": "Potency", "setting": "[1]; [6]", "result": "inactive"}, {"measurement": "Potency", "setting": "[2]", "result": "inactive"}, {"measurement": "Potency", "setting": "[3]", "result": "inactive"}]}, {"smiles": "Cc1nccc2c1[nH]c1ccccc12", "values": [{"measurement": "Potency", "setting": "Papain (Carica papaya)", "result": "28.2 µM (active)"}]}, {"smiles": "O=C(O)c1ccc(O)c2ncc(N3CCOCC3)cc12", "values": [{"measurement": "Potency", "setting": "[1]; [6]", "result": "28.2 µM (active)"}]}, {"smiles": "CC(C)[C@]12O[C@H]1[C@@H]1O[C@]13[C@]1(O[C@H]1C[C@H]1C4=C(CC[C@@]13C)C(=O)OC4)[C@@H]2O", "values": [{"measurement": "activity change, negative = inhibition", "setting": "[1]; [6]", "result": -93.7, "unit": "%"}, {"measurement": "Potency", "setting": "[2]", "result": "18.3 nM (active) and 23.5 nM (active)"}, {"measurement": "Potency", "setting": "[3]", "result": "12.9 nM (active) and 18.6 nM (active)"}]}, {"smiles": "CNC(=O)c1cc(Oc2ccc(NC(=O)Nc3ccc(Cl)c(C(F)(F)F)c3)c(F)c2)ccn1", "values": [{"measurement": "Potency", "setting": "[4]", "result": "10.8 µM (active)"}]}, {"smiles": "CN[C@@H]1Cc2cccc3[nH]c(=O)n(c23)C1", "values": [{"measurement": "activity change, negative = inhibition", "setting": "[1]; [6]", "result": 4.06, "unit": "%"}, {"measurement": "Potency", "setting": "[2]", "result": "inactive"}, {"measurement": "Potency", "setting": "[3]", "result": "inactive"}]}, {"smiles": "CC(=O)Nc1ccc([C@H](C)C(=O)Nc2ncc(C(C)C)s2)cc1", "values": [{"measurement": "Potency", "setting": "[4]", "result": "13.6 µM (active)"}]}, {"smiles": "Fc1ccc(Cl)cc1-c1nc(Nc2ccncc2)c2nccnc2n1", "values": [{"measurement": "activity change, negative = inhibition", "setting": "[1]; [6]", "result": -13.6, "unit": "%"}]}, {"smiles": "Cc1nn(Cc2ccccc2Cl)c(C)c1CN(C)CC(O)COc1ccc(Cl)cc1", "note": "(configuration not stated)", "values": [{"measurement": "Potency", "setting": "[1]; [6]", "result": "31.6 µM (active)"}]}, {"smiles": "c1ccc(CCCN2CCN(CCOC(c3ccccc3)c3ccccc3)CC2)cc1", "values": [{"measurement": "Potency", "setting": "Papain (Carica papaya)", "result": "inactive"}]}, {"smiles": "CN[C@@H]1C[C@@H](c2ccc(Cl)c(Cl)c2)c2ccccc21", "values": [{"measurement": "Potency", "setting": "Papain (Carica papaya)", "result": "inactive"}]}, {"smiles": "CNCCc1c[nH]c2ccc(O)cc12", "values": [{"measurement": "Potency", "setting": "Papain (Carica papaya)", "result": "inactive"}]}, {"smiles": "COc1cc2c(cc1O)CC[C@@H]1[C@@H]2CC[C@]2(C)[C@@H](O)CC[C@@H]12", "values": [{"measurement": "activity change, negative = inhibition", "setting": "[1]; [6]", "result": -26.7, "unit": "%"}]}, {"smiles": "CCCN(CCC)C1CCc2ccc(O)cc2C1", "note": "(configuration not stated)", "values": [{"measurement": "Potency", "setting": "Papain (Carica papaya)", "result": "inactive"}]}, {"smiles": "C=CCn1c(=O)c2cnc(Nc3ccc(N4CCN(C)CC4)cc3)nc2n1-c1cccc(C(C)(C)O)n1", "values": [{"measurement": "Potency", "setting": "[1]; [6]", "result": "1.41 µM (active)"}]}, {"smiles": "CCNC(=O)CC1N=C(c2ccc(Cl)cc2)c2cc(OC)ccc2-n2c(C)nnc21", "note": "(configuration not stated)", "values": [{"measurement": "activity change, negative = inhibition", "setting": "[1]; [6]", "result": -16.5, "unit": "%"}, {"measurement": "Potency", "setting": "[2]", "result": "9.34 µM (active) and inactive and 515 nM (active)"}, {"measurement": "Potency", "setting": "[3]", "result": "5.9 µM (active) and inactive and 409 nM (active)"}]}, {"smiles": "CCCS(=O)(=O)Nc1ccc(F)c(C(=O)c2c[nH]c3ncc(-c4ccc(Cl)cc4)cc23)c1F", "values": [{"measurement": "activity change, negative = inhibition", "setting": "[1]; [6]", "result": -8.78, "unit": "%"}, {"measurement": "Potency", "setting": "[4]", "result": "21.5 µM (active)"}]}, {"smiles": "Cc1ccc(C(N)=O)cc1Nc1nccc(-c2cn(C(C)C)c3cnccc23)n1", "values": [{"measurement": "Potency", "setting": "[1]; [6]", "result": "8.91 µM (active)"}, {"measurement": "Potency", "setting": "[4]", "result": "2.15 µM (active)"}]}, {"smiles": "C[C@@H]1CN(c2c(F)c(N)c3c(=O)c(C(=O)O)cn(C4CC4)c3c2F)C[C@H](C)N1", "values": [{"measurement": "activity change, negative = inhibition", "setting": "[1]; at 27.1 µM (top of the series)", "result": -12.9, "unit": "%"}, {"measurement": "activity change, negative = inhibition", "setting": "[1]; at 57.1 µM (top of the series)", "result": -5.48, "unit": "%"}]}, {"smiles": "CCC(C)(Oc1ccc(C2(c3ccc(OC(C)(CC)C(=O)O)cc3)CCCCC2)cc1)C(=O)O", "note": "(configuration not stated)", "values": [{"measurement": "Potency", "setting": "[1]; [6]", "result": "inactive"}]}, {"smiles": "C[C@@H](N)Cc1cnc[nH]1", "values": [{"measurement": "Potency", "setting": "Papain (Carica papaya)", "result": "inactive"}]}, {"smiles": "NCCc1c[nH]c2ccc(O)cc12", "values": [{"measurement": "Potency", "setting": "Papain (Carica papaya)", "result": "inactive"}]}, {"smiles": "CC[C@@]1(O)C(=O)OCc2c1cc1n(c2=O)Cc2cc3ccccc3nc2-1", "values": [{"measurement": "activity change, negative = inhibition", "setting": "[1]; [6]", "result": -94.8, "unit": "%"}, {"measurement": "Potency", "setting": "Papain (Carica papaya)", "result": "3.98 µM (active)"}, {"measurement": "Potency", "setting": "[2]", "result": "14.8 nM (active)"}, {"measurement": "Potency", "setting": "[3]", "result": "13.2 nM (active)"}]}, {"smiles": "COc1ccc2c(c[n+](C)c3c4cc5c(cc4ccc23)OCO5)c1OC", "values": [{"measurement": "activity change, negative = inhibition", "setting": "[1]; [6]", "result": -96.4, "unit": "%"}, {"measurement": "Potency", "setting": "Papain (Carica papaya)", "result": "inactive"}, {"measurement": "Potency", "setting": "[2]", "result": "inactive"}, {"measurement": "Potency", "setting": "[3]", "result": "inactive"}]}, {"smiles": "O=C(O)c1ccc2c(c1)nc(Nc1cccc(Cl)c1)c1ccncc12", "values": [{"measurement": "Potency", "setting": "[4]", "result": "2.15 µM (active)"}]}, {"smiles": "Cc1nc(-c2ccc(-c3ccc(C(=O)N4CCc5cc6c(cc54)C4(CCN(C)CC4)CO6)cc3)c(C)c2)no1", "values": [{"measurement": "outcome", "setting": "[5]", "result": "inactive"}]}]}
